# From PubChem BioAssay (NCI)
# About 79,000 compounds went through this panel and 15% of them were active in at least one assay; those are over-represented in the sample as a whole. Values without a mark were called inactive. The source made the active and inactive calls. Cut-off read from the data, not from the text of the source: active = growth inhibition above about 70%; inactive = the rest.
# How the values were obtained:
# [1] = NCI Yeast Anticancer Drug Screen. Data for the rad50 strain (AID 155);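 note: 0% = growth of vehicle-only cultures of the same strain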; conditions: S. cerevisiae rad50 strain growth inhibition, hits give high values
# Summary of the method: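 Vehicle-treated cultures provide the reference for the growth inhibition reported for compound-exposed, repair-deficient yeast.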
# [2] = NCI Yeast Anticancer Drug Screen. Data for the mec2-1 strain (AID 157); conditions: S. cerevisiae mec2-1 strain, hits give high values
# Summary of the method: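 Yeast mec2-1 mutant treated with compound. Readout: growth inhibition vs vehicle controls.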
# [3] = NCI Yeast Anticancer Drug Screen. Data for the sgs1 mgt1 strain (AID 161);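 note: 0% = growth of cultures given vehicle only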; conditions: S. cerevisiae sgs1 mgt1 strain, hits give high values
# Summary of the method: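 Test agents were incubated with a DNA-repair-mutant yeast strain. Growth was then read and compared against vehicle-treated controls.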
# [4] = NCI Yeast Anticancer Drug Screen. Data for the cln2 rad14 strain (AID 165);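 note: 0% = growth equal to vehicle treated cultures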; conditions: S. cerevisiae cln2 rad14 strain, hits give high values
# Summary of the method: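 cln2 rad14 yeast strain; compound exposure; growth inhibition read vs vehicle controls.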
# [5] = NCI Yeast Anticancer Drug Screen. Data for the bub3 strain (AID 167); conditions: S. cerevisiae bub3 mutant strain, hits give high values
# Summary of the method: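 Mutant yeast screening strain plus compound; vehicle-treated cultures serve as the 0% inhibition reference.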
# [6] = NCI Yeast Anticancer Drug Screen. Data for the mlh1 rad18 strain (AID 175); conditions: S. cerevisiae mlh1 rad18 strain growth inhibition, hits give high values
# Summary of the method: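 Yeast w/ defined DNA-repair lesions; compound exposure; growth vs vehicle controls → % inhibition.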
# [7] = at 5.0 µM (retest, dose inferred, filed as 0.5)
# [8] = at 50.0 µM (retest, dose inferred, filed as 5.0)
Compound,"growth inhibition [1, 7]","growth inhibition [1, 8]",growth inhibition ([1]; at 50.0 µM),"growth inhibition [2, 7]","growth inhibition [2, 8]",growth inhibition ([2]; at 50.0 µM),"growth inhibition [3, 7]","growth inhibition [3, 8]",growth inhibition ([3]; at 50.0 µM),"growth inhibition [4, 7]","growth inhibition [4, 8]",growth inhibition ([4]; at 50.0 µM),"growth inhibition [5, 7]","growth inhibition [5, 8]",growth inhibition ([5]; at 50.0 µM),"growth inhibition [6, 7]","growth inhibition [6, 8]",growth inhibition ([6]; at 50.0 µM)
COc1ccc(Cc2cncc3c(O)c(OC)ccc23)cc1O,-1%,44%,80.2% (active),0%,50%,69.2%,-13%,50%,39.2%,2%,14%,59.9%,-1%,21%,86.4% (active),6%,49%,89.5% (active)
c1ccc(Nc2cccc3ccccc23)cc1,-4%,95% (active),94.8% (active),-5%,81% (active),96.2% (active),-3%,62%,95.8% (active),-1%,32%,95.1% (active),43%,95% (active),91.5% (active),-1%,88% (active),95.5% (active)
O=C1OCCN1/N=C/c1ccc([N+](=O)[O-])o1,14%,54%,81.2% (active),7%,30%,54.1%,9%,62%,87.7% (active),-2%,27%,50.1%,7%,39%,40.8%,30%,72% (active),88.5% (active)
Oc1c(N2CCOCC2)cc(-c2cc(N3CCOCC3)c(O)c3ccccc23)c2ccccc12,26%,30%,82.2% (active),35%,38%,86.3% (active),-19%,9%,50.3%,9%,21%,42.5%,16%,43%,51.6%,35%,39%,80.5% (active)
O=C(O)/C=C/C(=O)c1ccc(O)cc1,25%,97% (active),95.7% (active),9%,94% (active),95.8% (active),28%,93% (active),94.6% (active),7%,91% (active),91.3% (active),5%,95% (active),92% (active),32%,98% (active),96% (active)
O=C1/C(=C/c2ccccc2[N+](=O)[O-])COc2ccccc21,37%,94% (active),-4%,28%,96% (active),12.7%,21%,92% (active),13.2%,28%,94% (active),8.75%,34%,98% (active),15.1%,23%,98% (active),8.65%
c1ccc(Cn2nnnc2-c2ccccc2)cc1,-151%,-125%,23.8%,-53%,-43%,43.5%,-66%,-61%,1.75%,-55%,-33%,80.5% (active),-70%,-57%,5.45%,-147%,-89%,14.3%
CCN(CC)C(C)(C)C(=O)/C=C/c1ccc(Cl)c(Cl)c1,13%,97% (active),92.7% (active),3%,97% (active),99.2% (active),6%,97% (active),82.7% (active),-8%,96% (active),47.9%,5%,98% (active),96% (active),0%,95% (active),95% (active)
CCC(=O)OC1=C(Cl)C(=O)c2ccccc2C1=O,2%,98% (active),71.8% (active),4%,99% (active),27.2%,9%,99% (active),63.8%,2%,98% (active),0.15%,6%,99% (active),34.5%,14%,98% (active),55.4%
